# Test results: the supplement of paper PMC6897291
# Assays:
# U-2932 [1] = assay: growth inhibition by drug alone (1 - RLU/untreated control) (fraction); higher = stronger inhibition; conditions: 177Lu-lilotomab satetraxetan 0 ug/ml
# Method in brief: (§1)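 A radiolabelled anti-CD37 antibody conjugate (~600 MBq/mg) was applied for 18 h at 0.5 µg/ml to RIVA and 1 µg/ml to U-2932 cells, with untreated cells run alongside. All cells were washed and seeded at 3,000 cells/well onto library-printed plates at 10/100 nM (RIVA) or 10/1,000 nM (U-2932). Growth inhibition was based on RealTime-Glo luminescence compared with untreated no-drug wells. Daily reads began on day 3 after 1 h at 37°C, with each value being 1 − RLU/mean of the 48 such wells on that plate.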
# RIVA [2] = assay: as above; conditions: 177Lu-lilotomab satetraxetan 0 ug/ml
# Method in brief: as §1
# U-2932 [3] = assay: growth inhibition by drug plus 177Lu-lilotomab satetraxetan (1 - RLU/untreated control) (fraction); higher = stronger inhibition; conditions: 177Lu-lilotomab satetraxetan 1 ug/ml
# Method in brief: as §1
# RIVA [4] = assay: as above; conditions: 177Lu-lilotomab satetraxetan 0.5 ug/ml
# Method in brief: as §1
SMILES,"growth inhibition by drug alone (U-2932 [1]; 10 nM, time (day): 3)","growth inhibition by drug alone (U-2932 [1]; 10 nM, time (day): 4)","growth inhibition by drug alone (U-2932 [1]; 10 nM, time (day): 5)","growth inhibition by drug alone (U-2932 [1]; 10 nM, time (day): 6)","growth inhibition by drug alone (U-2932 [1]; 1000 nM, time (day): 3)","growth inhibition by drug alone (U-2932 [1]; 1000 nM, time (day): 4)","growth inhibition by drug alone (U-2932 [1]; 1000 nM, time (day): 5)","growth inhibition by drug alone (U-2932 [1]; 1000 nM, time (day): 6)","growth inhibition by drug alone (RIVA [2]; 10 nM, time (day): 3)","growth inhibition by drug alone (RIVA [2]; 10 nM, time (day): 4)","growth inhibition by drug alone (RIVA [2]; 10 nM, time (day): 5)","growth inhibition by drug alone (RIVA [2]; 10 nM, time (day): 6)","growth inhibition by drug alone (RIVA [2]; 100 nM, time (day): 3)","growth inhibition by drug alone (RIVA [2]; 100 nM, time (day): 4)","growth inhibition by drug alone (RIVA [2]; 100 nM, time (day): 5)","growth inhibition by drug alone (RIVA [2]; 100 nM, time (day): 6)","growth inhibition by drug plus 177Lu-lilotomab satetraxetan (U-2932 [3]; 10 nM, time (day): 3)","growth inhibition by drug plus 177Lu-lilotomab satetraxetan (U-2932 [3]; 10 nM, time (day): 4)","growth inhibition by drug plus 177Lu-lilotomab satetraxetan (U-2932 [3]; 10 nM, time (day): 5)","growth inhibition by drug plus 177Lu-lilotomab satetraxetan (U-2932 [3]; 10 nM, time (day): 6)","growth inhibition by drug plus 177Lu-lilotomab satetraxetan (U-2932 [3]; 1000 nM, time (day): 3)","growth inhibition by drug plus 177Lu-lilotomab satetraxetan (U-2932 [3]; 1000 nM, time (day): 4)","growth inhibition by drug plus 177Lu-lilotomab satetraxetan (U-2932 [3]; 1000 nM, time (day): 5)","growth inhibition by drug plus 177Lu-lilotomab satetraxetan (U-2932 [3]; 1000 nM, time (day): 6)","growth inhibition by drug plus 177Lu-lilotomab satetraxetan (RIVA [4]; 10 nM, time (day): 3)","growth inhibition by drug plus 177Lu-lilotomab satetraxetan (RIVA [4]; 10 nM, time (day): 4)","growth inhibition by drug plus 177Lu-lilotomab satetraxetan (RIVA [4]; 10 nM, time (day): 5)","growth inhibition by drug plus 177Lu-lilotomab satetraxetan (RIVA [4]; 10 nM, time (day): 6)","growth inhibition by drug plus 177Lu-lilotomab satetraxetan (RIVA [4]; 100 nM, time (day): 3)","growth inhibition by drug plus 177Lu-lilotomab satetraxetan (RIVA [4]; 100 nM, time (day): 4)","growth inhibition by drug plus 177Lu-lilotomab satetraxetan (RIVA [4]; 100 nM, time (day): 5)","growth inhibition by drug plus 177Lu-lilotomab satetraxetan (RIVA [4]; 100 nM, time (day): 6)"
Nc1nc(OCc2cc(Br)cs2)c2[nH]cnc2n1 [Lomeguatrib],-0.115,-0.036,-0.163,-0.244,-0.0214,-0.011,-0.105,-0.195,-0.0122,-0.0435,-0.118,-0.367,-0.0285,-0.0397,-0.0789,-0.154,0.00798,0.0431,0.0314,0.114,-0.0706,0.00418,0.025,0.00957,0.437,0.531,0.544,0.548,0.404,0.479,0.488,0.463
O=NN(CCCl)C(=O)NC1CCCCC1 [Lomustine (CeeNU)],0.0125,-0.0069,-0.0761,-0.178,-0.00465,0.00866,-0.0378,0.00712,-0.055,-0.0849,-0.137,-0.324,-0.313,-0.232,-0.254,-0.408,0.00156,0.0498,0.0878,0.11,-0.00262,0.0596,0.0893,0.149,0.573,0.596,0.607,0.603,0.383,0.486,0.488,0.501
Cc1cccc(-c2nn3c(c2-c2ccnc4ccc(C(N)=O)cc24)CCC3)n1,-0.0698,-0.0435,-0.0298,0.0787,-0.0166,-0.0114,-0.0422,-0.0441,-0.233,-0.26,-0.269,-0.342,-0.0721,-0.126,-0.16,-0.229,-0.116,-0.0664,-0.0409,0.0836,0.0167,0.0206,-0.00167,0.117,0.371,0.487,0.502,0.523,0.372,0.444,0.459,0.437
CN(C)Cc1ccc(-c2nc3cccc4c3n2CCNC4=O)cc1,0.121,0.0696,-0.0285,-0.000931,0.038,0.056,-0.00883,-0.203,-0.0131,0.0265,-0.0439,-0.223,-0.0162,0.0398,0.00266,-0.0877,0.00803,0.0491,0.0539,0.0786,0.0336,0.127,0.116,0.183,0.564,0.632,0.638,0.652,0.585,0.642,0.654,0.657
COc1ccc(-c2oc3cc(OC)ccc3c2C(=O)c2ccc(C#N)cc2)cc1,0.084,0.0751,0.0436,-0.022,-0.0181,0.0261,-0.052,-0.253,-0.046,-0.0513,-0.124,-0.374,-0.0825,-0.0731,-0.0858,-0.201,-0.0286,-0.00458,0.0392,0.0337,-0.0968,0.0212,0.0134,0.0408,0.441,0.559,0.571,0.572,0.391,0.503,0.507,0.483
CC(=O)O[C@]1(C(C)=O)CC[C@H]2[C@@H]3C[C@H](C)C4=CC(=O)CC[C@]4(C)[C@H]3CC[C@@]21C [Medroxyprogesterone acetate],0.141,0.111,0.0166,-0.207,0.107,0.162,0.15,0.056,-0.0698,-0.099,-0.346,-0.679,-0.507,-0.273,-0.35,-0.619,0.0781,0.0764,0.144,0.108,0.102,0.176,0.224,0.336,0.422,0.555,0.543,0.565,0.235,0.389,0.409,0.427
CCOc1ccn(-c2ccc(F)cc2)c(=O)c1C(=O)Nc1ccc(Oc2ccnc(N)c2Cl)c(F)c1,0.143,0.12,-0.0713,-0.014,0.036,0.0178,-0.127,-0.209,0.0958,0.084,0.0356,-0.0223,-0.0283,0.013,-0.000157,-0.0616,0.12,0.152,0.188,0.258,0.0517,0.106,0.162,0.259,0.626,0.638,0.657,0.657,0.445,0.512,0.523,0.514
Cc1[nH]c(/C=C2\C(=O)Nc3ccc(S(=O)(=O)N(C)c4cccc(Cl)c4)cc32)c(C)c1C(=O)N1CCN(C)CC1,-0.0104,0.00253,-0.0727,-0.198,-0.0486,-0.0391,-0.0232,0.0376,-0.187,-0.174,-0.209,-0.352,-0.317,-0.305,-0.286,-0.342,-0.0184,0.0537,0.0856,0.0845,-0.011,0.0937,0.135,0.249,0.489,0.536,0.543,0.552,0.412,0.518,,
